The results in this text go back to PubChem BioAssay (EPA / NIEHS).

Read-out in assay [1]: Transforming growth factor beta 1 (TGFb1), TGFB1 (gene 7040)
Kind of assay: BSK_KF3CT_TGFb1: BioMAP Diversity Plus: KF3CT Assay for Transforming growth factor beta 1 (TGFb1) Biomarker Activity (AID 2283072). Conditions: primary human keratinocytes with fibroblasts; actives raise or lower the signal. The essentials: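 ELISA quantifies TGF-b1 at 24 h post-dose in a primary human skin co-culture of keratinocytes and fibroblasts, with gain or loss judged against DMSO. Parallel SRB total-protein staining flags overt cytotoxicity.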

Read-out in assay [2]: C-C motif chemokine 2 (Homo sapiens) (UniProt P13500)
Kind of assay: BSK_KF3CT_MCP1: BioMAP Diversity Plus: KF3CT Assay for Monocyte Chemoattractant Protein 1 (MCP1/CCL2) Biomarker Activity (AID 2283073). The conditions noted are these: primary human keratinocytes with fibroblasts; actives raise or lower the signal. The essentials: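 Human keratinocyte plus foreskin fibroblast primary co-culture exposed to chemical for 24 h. MCP-1 levels measured by ELISA. Bidirectional curve fitting relative to DMSO negative control as baseline.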

Read-out in assay [3]: Matrix Metallopeptidase 9 (MMP9), MMP9 (gene 4318)
Description: BSK_KF3CT_MMP9: BioMAP Diversity Plus: KF3CT Assay for Matrix Metallopeptidase 9 (MMP9) Biomarker Activity (AID 2283074). Conditions: primary human keratinocytes with fibroblasts; actives raise or lower the signal. The essentials:
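ELISA read-out of MMP-9 at 24 h post-dosing in a co-culture of human skin keratinocytes and foreskin fibroblasts. Gain or loss of signal was fitted in both directions against DMSO.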

Read-out in assay [4]: urokinase plasminogen activator (uPA), PLAU (gene 5328)
Kind of assay: BSK_KF3CT_uPA: BioMAP Diversity Plus: KF3CT Assay for urokinase plasminogen activator (uPA) Biomarker Activity (AID 2283075). The conditions noted are these: primary human keratinocytes with fibroblasts; actives raise or lower the signal. The essentials: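 Skin co-culture (keratinocytes + foreskin fibroblasts), human primary; 24 h post-dose; uPA by ELISA; gain/loss fit vs DMSO baseline.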

Read-out in assay [5]: CD40, CD40 (gene 958)
Description: BSK_LPS_CD40: BioMAP Diversity Plus: LPS Assay for CD40 Biomarker Activity (AID 2283076). Conditions: primary human HUVEC with PBMC; actives raise or lower the signal. The essentials:
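Primary human umbilical vein endothelial cells co-cultured with peripheral blood mononuclear cells, LPS-stimulated, were dosed with chemical and read 24 h later. CD40 levels were measured by ELISA and fitted bidirectionally against DMSO as negative control and baseline.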

Read-out in assay [6]: E-selectin (Homo sapiens) (UniProt P16581)
Description: BSK_LPS_Eselectin: BioMAP Diversity Plus: LPS Assay for Eselectin Biomarker Activity (AID 2283077). Conditions: primary human HUVEC with PBMC; actives raise or lower the signal. The essentials: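 Human umbilical vein endothelial cells co-cultured with peripheral blood mononuclear cells under LPS stimulation; E-selectin measured by ELISA 24 h after chemical dosing. Activity fitted bidirectionally against DMSO as negative control and baseline.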

Read-out in assay [7]: Interleukin-8 (IL8), CXCL8 (gene 3576)
Description: BSK_LPS_IL8: BioMAP Diversity Plus: LPS Assay for Interleukin-8 (IL8) Biomarker Activity (AID 2283078). The conditions noted are these: primary human HUVEC with PBMC; actives raise or lower the signal. In short, it runs like this:
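Human umbilical vein endothelial cells co-cultured with PBMC were stimulated with LPS; IL-8 levels were measured by ELISA 24 h after chemical dosing. Activity was fitted bidirectionally against DMSO as negative control and baseline.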

Assay [8] can be described thus: BSK_LPS_SRB: Viability Assessment in the BioMAP Diversity Plus: LPS Assay (AID 2283079).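 Further: total protein by sulforhodamine B absorbance as a cytotoxicity measure; measured one day after compound addition.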 Conditions: primary human HUVEC with PBMC. The essentials:
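Human umbilical vein endothelial cells co-cultured with PBMC (LPS system) were dosed for 24 h. Total protein was stained with 0.1% sulforhodamine B after 10% TCA fixation, read at 560 nm, and fitted bidirectionally against DMSO baseline.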

Read-out in assay [9]: Interleukin-1 alpha (IL1a), IL1A (gene 3552)
Kind of assay: BSK_LPS_IL1a: BioMAP Diversity Plus: LPS Assay for Interleukin-1 alpha (IL1a) Biomarker Activity (AID 2283080). The conditions noted are these: primary human HUVEC with PBMC; actives raise or lower the signal. In short, it runs like this: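 Human umbilical vein endothelial cells co-cultured with peripheral blood mononuclear cells were LPS-stimulated and exposed to test chemicals for 24 h. IL-1 alpha was quantified by ELISA, with bidirectional curve fitting against DMSO as the negative control and baseline.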

Read-out in assay [10]: Monocyte Chemoattractant Protein-1 (MCP1), CCL2 (gene 6347)
Description: BSK_LPS_MCP1: BioMAP Diversity Plus: LPS Assay for Monocyte Chemoattractant Protein-1 (MCP1) Biomarker Activity (AID 2283081). Conditions: primary human HUVEC with PBMC; actives raise or lower the signal. In short, it runs like this:
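HUVEC plus PBMC co-culture (human primary cells, LPS system) exposed to test chemical for 24 h; MCP-1 measured by ELISA. Bidirectional curve fitting against DMSO baseline; parallel SRB total-protein staining flags overt cytotoxicity.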

Assay [11] is described as follows: BSK_LPS_PGE2: BioMAP Diversity Plus: LPS Assay for Prostaglandin E2 (PGE2) Biomarker Activity (AID 2283082). Conditions: primary human HUVEC with PBMC; actives raise or lower the signal. In short, it runs like this: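 PGE2 release measured by ELISA in an LPS-activated co-culture of human umbilical vein endothelial cells and peripheral blood mononuclear cells, read at 24 h post-dosing. DMSO served as baseline for bidirectional curve fitting.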

Read-out in assay [12]: Macrophage colony-stimulating factor (MCSF), CSF1 (gene 1435)
Kind of assay: BSK_LPS_MCSF: BioMAP Diversity Plus: LPS Assay for Macrophage colony-stimulating factor (MCSF) Biomarker Activity (AID 2283083). Conditions: primary human HUVEC with PBMC; actives raise or lower the signal. The essentials: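 Human umbilical vein endothelial cells co-cultured with peripheral blood mononuclear cells were exposed to compound for 24 h. M-CSF levels were measured by ELISA, and bidirectional curve fitting used DMSO as the negative control and baseline.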

Read-out in assay [13]: Tissue Factor, F3 (gene 2152)
Description: BSK_LPS_TissueFactor: BioMAP Diversity Plus: LPS Assay for Tissue Factor Biomarker Activity (AID 2283084). The conditions noted are these: primary human HUVEC with PBMC; actives raise or lower the signal. In short, it runs like this:
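Human umbilical vein endothelial cells co-cultured with peripheral blood mononuclear cells were dosed and stimulated with LPS. Cell-surface CD142 was quantified by ELISA at 24 h. Activity was fitted bidirectionally against DMSO baseline.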

Read-out in assay [14]: Tumor necrosis factor (Homo sapiens) (UniProt P01375)
Description: BSK_LPS_TNFa: BioMAP Diversity Plus: LPS Assay for Tumour Necrosis Factor alpha (TNFa) Biomarker Activity (AID 2283085). Conditions: primary human HUVEC with PBMC; actives raise or lower the signal. The essentials:
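TNFa was quantified by ELISA in LPS-activated co-cultures of human endothelial cells and PBMC, 24 h post-dosing. Both increases and decreases versus DMSO were fitted.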

Read-out in assay [15]: Vascular cell adhesion molecule 1 (VCAM1), VCAM1 (gene 7412)
Description: BSK_LPS_VCAM1: BioMAP Diversity Plus: LPS Assay for Vascular cell adhesion molecule 1 (VCAM1) Biomarker Activity (AID 2283086). The conditions noted are these: primary human HUVEC with PBMC; actives raise or lower the signal. The essentials:
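VCAM-1 quantified by ELISA in an LPS-activated co-culture of human endothelial cells and peripheral blood mononuclear cells, read 24 h post-treatment. Fitted in both directions versus DMSO; parallel SRB staining flags overt cytotoxicity.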

Read-out in assay [16]: CD40, CD40 (gene 958)
Kind of assay: BSK_SAg_CD40: BioMAP Diversity Plus: SAg Assay for CD40 Biomarker Activity (AID 2283088). The conditions noted are these: primary human HUVEC with PBMC; actives raise or lower the signal. The essentials: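 Human umbilical vein endothelial cells co-cultured with PBMC; CD40 levels measured by ELISA with fluorescence read-out 24 h after chemical dosing. Gain or loss of signal fitted bidirectionally against DMSO baseline.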

Read-out in assay [17]: Monocyte Chemoattractant Protein-1 (MCP1), CCL2 (gene 6347)
Kind of assay: BSK_SAg_MCP1: BioMAP Diversity Plus: SAg Assay for Monocyte Chemoattractant Protein-1 (MCP1) Biomarker Activity (AID 2283090). The conditions noted are these: primary human HUVEC with PBMC; actives raise or lower the signal. In short, it runs like this:
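Values derive from bidirectional fitting of ELISA-measured MCP1 against DMSO controls. Readings were taken 24 h after dosing human vascular endothelial cells co-cultured with peripheral blood mononuclear cells under superantigen stimulation.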

Read-out in assay [18]: E-selectin (Homo sapiens) (UniProt P16581)
Description: BSK_SAg_Eselectin: BioMAP Diversity Plus: SAg Assay for Eselectin Biomarker Activity (AID 2283091). Conditions: primary human HUVEC with PBMC; actives raise or lower the signal. In short, it runs like this:
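HUVEC co-cultured with PBMC, compound dosed then read at 24 h; E-selectin measured by ELISA. Activity fitted bidirectionally against DMSO as negative control and baseline.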

Read-out in assay [19]: CD38, CD38 (gene 952)
Description: BSK_SAg_CD38: BioMAP Diversity Plus: SAg Assay for CD38 Biomarker Activity (AID 2283087). Conditions: primary human HUVEC with PBMC; actives raise or lower the signal. In short, it runs like this: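 CD38 quantified by ELISA (fluorescence) in a superantigen-activated endothelial cell–PBMC co-culture at 24 h post-dose. Activity fitted in both directions relative to DMSO; parallel SRB and Alamar Blue cytotoxicity read-outs.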

Read-out in assay [20]: CD69, CD69 (gene 969)
Description: BSK_SAg_CD69: BioMAP Diversity Plus: SAg Assay for CD69 Biomarker Activity (AID 2283089). Conditions: primary human HUVEC with PBMC; actives raise or lower the signal. The essentials:
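Primary human vascular co-culture (umbilical vein endothelium with peripheral blood mononuclear cells) exposed to test chemical for 24 h. CD69 levels quantified by fluorescence ELISA; DMSO served as negative control for bidirectional fitting.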

Where a structure was tested more than once in an assay, its records may differ in their call. Active and inactive are the calls of the source. How the source made its calls: active means hit-call score of the fitted dose curve at least 0.9, where 1 is the maximum; inactive means score below 0.9.

Sequence of Tumor necrosis factor (Homo sapiens) (P01375 whole entry, looked up): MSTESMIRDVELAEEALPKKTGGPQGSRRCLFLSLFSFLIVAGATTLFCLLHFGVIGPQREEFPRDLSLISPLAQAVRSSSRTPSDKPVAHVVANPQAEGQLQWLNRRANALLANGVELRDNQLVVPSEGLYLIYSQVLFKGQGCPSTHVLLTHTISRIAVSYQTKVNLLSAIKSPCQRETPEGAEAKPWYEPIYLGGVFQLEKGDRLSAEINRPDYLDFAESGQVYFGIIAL
Sequence of E-selectin (Homo sapiens) (P16581 whole entry, looked up): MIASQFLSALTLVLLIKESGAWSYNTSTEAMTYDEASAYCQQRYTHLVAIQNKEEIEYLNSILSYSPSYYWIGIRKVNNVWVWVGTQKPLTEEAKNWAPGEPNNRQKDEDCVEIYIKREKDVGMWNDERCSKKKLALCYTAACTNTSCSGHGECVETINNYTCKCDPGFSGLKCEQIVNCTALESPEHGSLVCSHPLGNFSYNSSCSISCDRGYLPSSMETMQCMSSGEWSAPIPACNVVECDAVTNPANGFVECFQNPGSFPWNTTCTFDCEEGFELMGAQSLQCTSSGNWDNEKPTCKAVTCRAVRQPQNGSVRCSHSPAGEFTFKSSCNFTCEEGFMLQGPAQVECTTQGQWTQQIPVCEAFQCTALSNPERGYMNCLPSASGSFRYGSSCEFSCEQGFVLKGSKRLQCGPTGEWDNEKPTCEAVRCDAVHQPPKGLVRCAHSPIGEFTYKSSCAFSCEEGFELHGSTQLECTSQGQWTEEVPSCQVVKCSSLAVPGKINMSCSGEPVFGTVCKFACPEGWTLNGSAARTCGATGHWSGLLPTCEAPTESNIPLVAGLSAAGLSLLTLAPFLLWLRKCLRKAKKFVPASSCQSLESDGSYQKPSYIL

Regarding `CC(C)NC(=O)N1CC(=O)N(c2cc(Cl)cc(Cl)c2)C1=O`, the result in assay [1], in assay [2], in [3], in assay [4], in assay [5] and in [6] was inactive. Moreover, the result in assay [7], in [8], in assay [9], in assay [10], in [11] and in [12] was inactive. For the same molecule, the outcome in [13], in assay [14], in assay [15], in [16], in [17] and in [18] was inactive.

For `CCCC(=NOCC)C1=C(O)CC(CC(C)SCC)CC1=O` (configuration not stated), the outcome in [1], in [2], in assay [3], in assay [4], in [5] and in [6] was inactive. Moreover, the outcome in assay [7], in [8], in assay [9], in assay [10], in [11] and in assay [12] was inactive. Further, the outcome in assay [13], in [14], in [15], in assay [16], in assay [17] and in assay [18] was inactive.

The term AC50 denotes the concentration at which the activity in the assay is half-maximal. As to `COCC(C)N(C(=O)CCl)c1c(C)csc1C` (configuration not stated), the outcome in assay [1], in assay [2], in assay [3], in [4], in assay [5] and in [6] was inactive. The outcome in assay [7], in [8], in assay [9], in [10], in assay [11] and in [12] was inactive. For the same molecule, the result in [13], in assay [14], in assay [15], in [19], in assay [16] and in assay [20] was inactive. The result in assay [17] was inactive. The half-maximal activity concentration (AC50) is 3.97 µM (active) in assay [15] and 10.7 µM (active) in assay [18].
